Laboratory results as given in the supplement of paper PMC4237247.

What follows are molecules tested on HeLa (assay: percent cells in S phase; higher = more S arrest). Conditions: 10 µM; 20 h; hit class: G1-phase inhibitor.
Experimental: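 HTS of 79,827 drug-like compounds at 10 uM. HeLa cells in 384-well plates were treated for 20 h, fixed, stained with Vybrant DyeCycle Green and scanned on an Acumen eX3 cytometer to give per-well cell cycle profiles (% cells in each phase). The plate Z' was 0.51. Only hits are listed: G1 hits >4 SD and S hits >5 SD from the mean.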

| SMILES | percent cells in S phase [%] |
| --- | --- |
| CNc1ccc2oc(C[C@H]3O[C@@]4(CC[C@H]3C)O[C@H]([C@H](C)C(=O)c3ccc[nH]3)[C@H](C)C[C@H]4C)nc2c1C(=O)O | 6.33 |
| CC(C)(C)c1cc(C=C(C#N)C#N)cc(C(C)(C)C)c1O | 8.81 |
| C[C@@H]1C[C@@H]([C@H](O)CC2CC(=O)NC(=O)C2)C(=O)[C@@H](C)C1 [Cycloheximide] | 6.83 |
| C[C@@H]1O[C@@H](O[C@H]2C[C@@H](O)[C@]3(CO)[C@H]4[C@H](O)C[C@]5(C)[C@@H](C6=CC(=O)OC6)CC[C@]5(O)[C@@H]4CC[C@]3(O)C2)[C@H](O)[C@H](O)[C@H]1O | 15 |
| O=[N+]([O-])c1ccc(NCCO)c2ncccc12 | 4.86 |
| C/C(=C\c1ccc(Cl)cc1)[N+](=O)[O-] | 4.01 |
| C/C=C(/C)C(=O)O[C@H]1C(C)=C2[C@H]([C@@H]1OC(=O)CCCCCCC)[C@@](C)(OC(C)=O)C[C@H](OC(=O)CCC)[C@@]1(O)[C@H]2OC(=O)[C@@]1(C)O | 7.22 |
| CNC1CC2OC(C)(C1OC)n1c3ccccc3c3c4c(c5c6ccccc6n2c5c31)C(=O)NC4 (centres undefined) | 5.4 |
| C[C@@]12C(=O)OC(=O)[C@]1(C)[C@H]1CC[C@@H]2O1 | 8.95 |
